The full list was thinned out, with hits kept by preference.
CHX counter = Cycloheximide Counterscreen for Small Molecule Inhibitors of Shiga Toxin; AID 2314, 2010; cell reporter, cycloheximide protein synthesis inhibition counterscreen; max response, %; hit rate 12% among 300,000; in the data active = max response mostly above about 13%, no sharp cut-off; inactive = mostly below about 14%; also: read at 38.3 µM for the half of the compounds with a filed dose
RE007 growth inh = qHTS Assay for Inhibitors of the HIV-1 protein Vpr; Potency, µM (highest dose often 92.2 µM), most hits filed as inhibitors; AID 651644, 2012; hit rate 0.21% among 360,000; S. pombe RE007 Vpr strain, BacTiter-Glo ATP luminescence, 24 h; active = well fitted falling curve with a large enough effect; inconclusive = small, poorly fitted or top-dose-only effect; inactive = no such curve, though single readings can be large or run the other way; also: nearly all actives have a fitted effect of over 50% in size
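Fission yeast strain RE007, carrying one chromosomally integrated HIV-1 vpr copy, was seeded at OD 0.01 in PMG+AL medium with 23 nL pinned compound. After 24 h at 30 °C and 99% humidity, viability was read by BacTiter-Glo luminescence.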
FBPA Giardia inh = qHTS Assay for Inhibitors of Fructose-1,6-bisphosphate Aldolase from Giardia Lamblia; purified Giardia FBPA; Potency, µM (top dose mostly 59.6 µM), actives largely listed as inhibitors; hit rate 0.71% among 290,000; AID 2451, 2010; also: nearly all actives have a fitted effect of over 55% in size
Target sequence (A8B2U2 whole entry, looked up): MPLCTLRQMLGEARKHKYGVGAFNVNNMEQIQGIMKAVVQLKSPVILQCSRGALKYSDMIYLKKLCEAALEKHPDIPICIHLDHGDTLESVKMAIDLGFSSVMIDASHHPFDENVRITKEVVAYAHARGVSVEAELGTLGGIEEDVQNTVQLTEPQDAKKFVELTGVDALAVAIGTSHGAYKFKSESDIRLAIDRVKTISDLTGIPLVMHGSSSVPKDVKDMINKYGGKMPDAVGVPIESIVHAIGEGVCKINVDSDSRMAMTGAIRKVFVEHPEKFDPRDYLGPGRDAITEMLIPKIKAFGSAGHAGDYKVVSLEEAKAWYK
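Giardia FBPA (40 nM reagent) was preincubated 10 min at RT with compound (up to 57.5 uM final), then substrate plus GAPDH/TPI/NAD/arsenate coupling system with diaphorase/resazurin was added; resorufin fluorescence (525/598 nm) was read after 20 min.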
TbPYK inhibitor = qHTS of Trypanosoma Brucei Inhibitors | TbPYK enzyme, Kinase-Glo Plus ATP luminescence, 45 min | Potency, µM (top dose mostly 76.8 µM), usual class: inhibitors | hit rate 0.12% among 410,000; also: nearly all actives have a fitted effect of over 50% in size
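Assay buffer: 50 mM TEA pH 7.2, 100 mM KCl, 10 mM MgCl2, 0.05% BSA, 0.01% Tween-20. Pyruvate kinase from T. brucei plus substrate met compound, then ADP (130 uM final). Luminescence was read post 45 min RT.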
LmPK inh = qHTS Assay for Inhibitors of Leishmania Mexicana Pyruvate Kinase (LmPK) | purified LmPK, Kinase-Glo ATP luminescence, 1 h | Potency, µM (series often up to 57.5 µM), actives largely listed as inhibitors | hit rate 0.37% among 290,000
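Screened at intermediate enzyme activity to detect both inhibitors and activators: LmPK at 0.1 nM, with a 0.5 nM enzyme column as activation reference. PEP 0.5 mM, ADP 0.1 mM; ATP detected by luminescence after 1 h.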
Shiga inhibitor = A qHTS for Small Molecule Inhibitors of Shiga Toxin. inhibition, % at 38.7 µM. Vero cells, Shiga toxin protein synthesis inhibition reporter. hit rate 9.2% among 290,000; in the data active = inhibition mostly above about 28%, no sharp cut-off; inactive = mostly below about 43%
Large screens that a line does not name were inactive. Unless noted, calls follow the shape of the dose curve; as a rule, active = well fitted curve in the direction sought with a large enough effect; inconclusive = small, poorly fitted or top-dose-only effect, or another doubt; inactive = no such curve, though single readings can be large; an effect the other way counts as inactive or inconclusive.

COc1cc(CNc2ccc3c(c2)CCC3)cc(OC)c1O	CHX counter 30, FBPA Giardia inh inconclusive, Shiga inhibitor 63
Oc1ccc(N2CCN(C(=S)NCCc3ccccc3)CC2)cc1	CHX counter 24, TbPYK inhibitor inconclusive
COc1cccc(NC(=O)CN(c2cccc(OC)c2)S(C)(=O)=O)c1	none
CCn1c(SCc2ccc(C(=O)Nc3nccs3)cc2)nnc1-c1ccc(NC(C)=O)cc1	none
COCCCNC(=O)/C=C/c1ccc(Cl)cc1	CHX counter 21, Shiga inhibitor 50
COc1ccc(-c2[nH]ncc2/C=N\NC(=O)c2ccc(C(C)(C)C)cc2)cc1OC	CHX counter 21, Shiga inhibitor 76
Cc1ccc(CSc2nnc(-c3ccccn3)n2C)cc1	CHX counter 24, Shiga inhibitor 94
O=C(c1cc2ccccc2oc1=O)N(Cc1ccc(F)cc1)C1CCS(=O)(=O)C1 (configuration not stated)	CHX counter 64, Shiga inhibitor 130
Cc1cccc(Cc2cnc(NC(=O)C3Cc4ccc(C)cc4C(=O)O3)s2)c1 (configuration not stated)	none (no result: CHX counter, RE007 growth inh, FBPA Giardia inh, LmPK inh, Shiga inhibitor)
Cc1ccc(C(=O)c2cn(Cc3cc(C)ccc3C)c3nc(C)ccc3c2=O)cc1	none (no result: CHX counter, RE007 growth inh, FBPA Giardia inh, LmPK inh, Shiga inhibitor)
COc1ccc2c(c1)c1c(c(=O)n(CCc3ccccc3)c(=O)n1Cc1cccc(F)c1)n2C	none (no result: CHX counter, RE007 growth inh, FBPA Giardia inh, LmPK inh, Shiga inhibitor)
Cc1cccc(C(=O)CC(=O)c2cc(Cl)ccc2O)c1	CHX counter 27, RE007 growth inh inconclusive, Shiga inhibitor 50
CC(C)c1ccc(Nc2ncccc2C(=O)O)cc1	CHX counter 42.9, FBPA Giardia inh inconclusive
C/C(CC(=O)Nc1ccc(Cl)cn1)=N\NC(=O)Cc1cccs1	CHX counter 12.6
N#CCCN/N=C(/Cc1nc2ccccc2[nH]1)c1ccc(Cl)cc1	CHX counter 30, Shiga inhibitor 67 (no result: RE007 growth inh, TbPYK inhibitor)
O=C(c1ccco1)N1CCN(Cc2nnnn2C2CCCCC2)CC1	none
CC(C)OCCCNC(=O)Cc1ccc(NC(=O)N2CCCCc3ccccc32)cc1	none (no result: CHX counter, RE007 growth inh, FBPA Giardia inh, LmPK inh, Shiga inhibitor)
Cc1cccc(-n2cc(CN3CCN(Cc4nccn4C)CC3)c(-c3cccc(F)c3)n2)c1	CHX counter 29, Shiga inhibitor 53
CC(C)(C)C(=O)Nc1ccc(C(=O)CSc2nnc(C3CC3)n2C2CC2)cc1	none (no result: CHX counter, FBPA Giardia inh, LmPK inh, Shiga inhibitor)
Cc1ccc(S(=O)(=O)N/N=C2/CC(c3ccccc3)Oc3ccccc32)cc1[N+](=O)[O-] (configuration not stated)	CHX counter 55.2, RE007 growth inh inconclusive, Shiga inhibitor 38.7
O=C(Nc1cccnc1)c1cc(-c2ccc(F)cc2)on1	CHX counter 53, Shiga inhibitor 92
CCc1ccc(NC(=O)CC2C(=O)N(c3cccc(C)c3)C(=O)N2Cc2cccc(OC)c2)cc1 (configuration not stated)	none (no result: CHX counter, RE007 growth inh, FBPA Giardia inh, LmPK inh, Shiga inhibitor)
Cc1ccn2c(Nc3ccc(C(C)C)cc3)c(-c3cccs3)nc2c1	none (no result: CHX counter, RE007 growth inh, FBPA Giardia inh, LmPK inh, Shiga inhibitor)
Cc1cc(C)n(-c2nc3cc(Cl)ccc3nc2N2CCN(c3ccccc3F)CC2)n1	none (no result: CHX counter, RE007 growth inh, FBPA Giardia inh, LmPK inh, Shiga inhibitor)
CC(C)(C)c1ccc(C(=O)N/C(N)=N/c2nc3ccccc3o2)cc1	none
NC(=Nc1ccc(Br)cc1)c1ccccc1	CHX counter 20, Shiga inhibitor 76
Cc1ccc(N2CCN(C(=O)NCc3noc4ccccc34)CC2C)cc1 (configuration not stated)	none (no result: CHX counter, RE007 growth inh, FBPA Giardia inh, LmPK inh, Shiga inhibitor)
CC1CCc2nc3sc4c(c3c(N)c2C1)CCCC4 (configuration not stated)	CHX counter 33.3, Shiga inhibitor 56.3
Cc1ccc(S(=O)(=O)NC(C)C(=O)OCC(=O)N(C)c2ccccc2)cc1 (configuration not stated)	none (no result: CHX counter, FBPA Giardia inh, LmPK inh, Shiga inhibitor)
COc1ccc(N2CCN(S(=O)(=O)c3ccc(C4CCCCC4)cc3)CC2)cc1	none (no result: CHX counter, RE007 growth inh, FBPA Giardia inh, LmPK inh, Shiga inhibitor)
N#C/C(=C\c1ccc(N2CCOCC2)o1)c1nc2ccccc2[nH]1	CHX counter 49, FBPA Giardia inh inconclusive, Shiga inhibitor 121
CNCC(=O)NC(CCCN=C(N)N)C(=O)NC(C(=O)NC(Cc1ccc(O)cc1)C(=O)NC(C(=O)NC(Cc1cnc[nH]1)C(=O)N1CCCC1C(=O)NC(C)C(=O)O)C(C)C)C(C)C (configuration not stated)	none (no result: CHX counter, RE007 growth inh, FBPA Giardia inh, LmPK inh, Shiga inhibitor)
CC(C)N(Cc1ccc(F)cc1)C(=O)c1cc2ccccc2oc1=O	CHX counter 43, Shiga inhibitor 55 (no result: RE007 growth inh, TbPYK inhibitor)
COc1ccc(NC(=O)C2Cc3ccccc3CN2C(=O)c2ccccc2)cn1 (configuration not stated)	FBPA Giardia inh inconclusive
O=S(=O)([N-]c1nc2ccccc2nc1-[n+]1ccccc1)c1ccccc1	none
O=C(c1cc2ccccc2c(=O)o1)N1CCCCCC1	CHX counter 71.3, Shiga inhibitor 141.4
Cc1ccc2c(n1)Oc1ccc(C(C)C(=O)OCC(=O)N(C)C)cc1C2 (configuration not stated)	none (no result: CHX counter, RE007 growth inh, FBPA Giardia inh, LmPK inh, Shiga inhibitor)
Fc1cc2[nH]c(=S)[nH]c2c(Br)c1N1CCSCC1	CHX counter 9.2
COc1ccc(/C(O)=C2/C(=O)C(=O)N(CCN3CCOCC3)C2c2ccc(C)cc2)cc1 (configuration not stated)	none (no result: FBPA Giardia inh)
O=C(Nc1cccnc1)c1cc(-c2ccc(Cl)c(Cl)c2)on1	CHX counter 21, Shiga inhibitor 47
Cc1cc2nc(-c3ccc(SCc4ccc(C(=O)O)cc4)nc3)[nH]c2cc1C	CHX counter 37, FBPA Giardia inh inconclusive, Shiga inhibitor 45
O=C(NC1=NCCS1)c1cccc(F)c1	none (no result: CHX counter, FBPA Giardia inh, LmPK inh, Shiga inhibitor)
CC(C)(C)C1CCc2nc(NC(=O)Cc3cn4ccsc4n3)sc2C1 (configuration not stated)	CHX counter 37, Shiga inhibitor 146
O=C(CSc1ncn(-c2ccccc2)n1)Nc1ccc(Br)cn1	none (no result: TbPYK inhibitor)
CSc1ccccc1NC(=O)C1=CC(c2ccc3c(c2)OCO3)=NS(=O)(=O)N1C	none (no result: CHX counter, RE007 growth inh, FBPA Giardia inh, LmPK inh, Shiga inhibitor)
Cc1cc2oc(C(=O)Nc3ccc(S(=O)(=O)N4CCC(C)CC4)cc3)cc(=O)c2cc1C	none (no result: CHX counter, RE007 growth inh, FBPA Giardia inh, LmPK inh, Shiga inhibitor)
CCC(C)NC(=O)c1ccc2c(=O)n3c(nc2c1)CCCCC3 (configuration not stated)	none (no result: CHX counter, RE007 growth inh, FBPA Giardia inh, LmPK inh, Shiga inhibitor)
Cc1ccc(CNC(=O)Cc2c(C)c3cc4c(C)coc4cc3oc2=O)cc1	none (no result: CHX counter, RE007 growth inh, FBPA Giardia inh, LmPK inh, Shiga inhibitor)
CCCCOC(=O)Nc1nnc(C(C)C)s1	CHX counter 37, Shiga inhibitor 119
CC1=C(C(=O)N(C(C)C)C(C)C)CC(CC(=O)NC2CCCC2)C(=O)N1Cc1ccc(F)cc1 (configuration not stated)	none (no result: CHX counter, FBPA Giardia inh, LmPK inh, Shiga inhibitor)

Assay outcomes deposited in PubChem BioAssay by National Center for Advancing Translational Sciences (NCATS).
